# Bioassay records as filed in PubChem BioAssay.
# PAFAH1B3 inh: PAFAH1B3 (human) inhibition; Q15102; recombinant PAFAH1B3, FP-rhodamine probe, fluorescence polarization; inhibition, % at 3.39 µM; actives 0.28% (n = 340,000); AID 492972;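 active = inhibition above the screen-wide average of all tested compounds plus 3 SD, cut at about 25% in these data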;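 also: 0% = enzyme with DMSO only and 100% = wells lacking PAFAH1B3 protein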
# PAFAH1B2 inh: blocks human PAF acetylhydrolase 1b catalytic subunit 2. P68402. AID 492953. actives 1.2% (n = 340,000). recombinant PAFAH1B2, FP-rhodamine activity probe, fluorescence polarization. inhibition, % at 3.39 µM;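 active = inhibition above the mean of all tested compounds plus 3 SD, cut at about 24% in these data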;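 also: 0% = enzyme with DMSO and 100% = wells lacking PAFAH1B2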
# pPAFAH inh: inhibitors of human plasma PAF acetylhydrolase (pPAFAH); recombinant pPAFAH, FP-rhodamine probe fluorescence polarization; inhibition, % at 3.39 µM; actives 1.5% (n = 330,000);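 active = inhibition above the mean inhibition across the screen plus 3 SD, cut at about 25% in these data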;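 also: inhibitors block binding of the rhodamine activity-based probe so polarization drops; 0% = enzyme with DMSO and 100% = wells lacking pPAFAH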
# Target sequence (Q13093 whole entry, looked up): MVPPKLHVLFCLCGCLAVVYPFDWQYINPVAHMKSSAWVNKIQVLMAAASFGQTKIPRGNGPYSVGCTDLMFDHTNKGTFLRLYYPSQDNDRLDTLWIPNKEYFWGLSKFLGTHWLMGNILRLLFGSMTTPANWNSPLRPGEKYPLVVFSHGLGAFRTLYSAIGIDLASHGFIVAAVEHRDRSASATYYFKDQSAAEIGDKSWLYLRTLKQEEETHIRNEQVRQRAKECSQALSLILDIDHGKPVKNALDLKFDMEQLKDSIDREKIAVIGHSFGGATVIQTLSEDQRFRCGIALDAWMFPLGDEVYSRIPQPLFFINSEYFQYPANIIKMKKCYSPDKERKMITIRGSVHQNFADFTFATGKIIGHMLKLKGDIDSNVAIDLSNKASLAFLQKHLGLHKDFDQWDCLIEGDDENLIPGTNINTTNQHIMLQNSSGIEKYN
# TCR-CD3 inh: human TCR-CD3 binding inhibition; inhibition, % at 9.4 µM; TAMRA-labeled TCR probe fluorescence, biochemical; actives 0.37% (n = 360,000); in the data active = inhibition above about 19%;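 also: recombinant mutant TCR 2C K166C tagged with TAMRA read by polarization; 0% = receptor in buffer alone and 100% = receptor with positive control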
# PAFAH2 FP inh: inhibitors of human PAFAH2; recombinant PAFAH2, FP-rhodamine activity probe, fluorescence polarization; inhibition, % at 3.39 µM; Q99487; actives 0.99% (n = 340,000); AID 492956;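 active = inhibition above the mean over all tested compounds plus 3 SD, cut at about 30% in these data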;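 also: inhibitors block probe labeling of enzyme so polarization drops; 0% = enzyme with DMSO and 100% = wells lacking PAFAH2 protein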
# * hit, by the source's call; . = no result shown. The list is not random: actives were taken first. Their share in the collection is about 2.7%.
SMILES,PAFAH1B3 inh,PAFAH1B2 inh,pPAFAH inh,TCR-CD3 inh,PAFAH2 FP inh
Cc1noc(NS(=O)(=O)c2ccc(NC(=O)CCC3CCCCC3)cc2)c1C,12,28*,32*,3,13
NNC(=O)c1nn(-c2ccc(Cl)cc2)cc1O,8,2,34*,6,-10
COc1ccc(-c2cc(-c3ccco3)[nH]c(=O)c2C#N)cc1,5,6,30*,6,19
O=C(COC(=O)c1ccc(OC(F)F)cc1)NC(=O)NC1CCCC1,2,3,5,-15,12
CC(C)(C)c1ccc(C#C[C@@H]2C=C[C@H]3OC(=O)CC/C=C/CCC(=O)OC[C@H]3O2)cc1,.,.,.,3,.
COc1ccccc1CNC(=O)COC(=O)c1ccc(C)c(S(=O)(=O)N2CCCCC2)c1,10,5,27*,4,42*
CC(OC(=O)c1ccc(CN2CCCC2=O)cc1)C(=O)Nc1ccc(Cl)cc1 (stereo not given),3,3,-1,8,-5
CCc1nc2ccc(C(=O)N3CCCC(C(N)=O)C3)cn2c1N(C=O)CC (stereo not given),.,.,.,1,.
Cc1ccc(C)n1C(CC(=O)O)c1ccc(C#N)cc1 (stereo not given),.,.,25*,-2,.
O=C(O)CN1C(=O)/C(=C\c2ccccc2OCc2ccc(Cl)cc2Cl)SC1=S,5,15,34*,2,29
O=C(NCC1CCCO1)c1onc(CSc2ccccc2F)c1C(=O)O (stereo not given),-4,4,4,1,17
CCCn1c(/C=C/c2ccco2)nc2ccccc21,8,7,25*,-6,18
COc1ccc(NC(=O)Nc2cccc3c2O[C@H](CN(C)C(=O)Nc2ccc(C(F)(F)F)cc2)[C@@H](C)CN([C@H](C)CO)C3=O)cc1,3,68*,-2,.,-8
CC(C)(C)C1CCC2(CC1)SCC(=O)N2c1ccccc1 (stereo not given),7,3,5,-3,3
CCCn1c2ccccc2c2cnn(CC(=O)NCCCN3CCCC(C)C3)c(=O)c21 (stereo not given),1,3,8,-2,-1
COc1ccc2ccc3c(c2c1)N=CC1(O3)N(C)c2ccccc2C1(C)C (stereo not given),14,1,33*,.,5
Cc1nnc(SCC(=O)Nc2nc(-c3ccc(F)cc3)cs2)[nH]c1=O,5,30*,6,4,2
COc1ccc(C(=O)Oc2c(C)occc2=O)cc1OC,11,4,6,2,-4
CCOc1ccc(NS(=O)(=O)c2c(C)nc3sccn3c2=O)cc1,-1,0,-3,-6,-2
Cc1ccc(S(=O)(=O)N2CCOCC2)cc1NC(=O)CN(C)CC(=O)Nc1cccc(F)c1,.,.,.,-2,.
Cc1cc(CN2CCN(c3ncc(Cc4ccccc4)cn3)CC2)cc(C)c1O,.,.,.,-5,.
CO/N=C(/CS(=O)Cc1ccc(Cl)cc1)c1ccc(Cl)cc1 (stereo not given),-4,12,27*,4,-3
O=C1NC(=Nc2ccccc2Cl)S/C1=C\c1cccc([N+](=O)[O-])c1O,22,14,34*,-8,50*
O=c1oc(-c2cccs2)nc2ccc(Br)cc12,4,3,-6,8,18
C[C@H]1COC(=O)[C@@H](Cc2ccc(F)cc2)CC/C=C/C[C@@H](CC(=O)N(CCO)Cc2ccccc2)C(=O)N1,4,26*,4,-3,2
SMILES,PAFAH1B3 inh,PAFAH1B2 inh,pPAFAH inh,TCR-CD3 inh,PAFAH2 FP inh
O=C1CSC(c2ccc(Cl)cc2)N1c1cccnc1 (stereo not given),5,25*,0,-4,7
Cc1cc(OCC(=O)Nc2ccc(N3CCCC3)cc2)cc(C)c1Cl,0,-2,26*,5,6
O=C(COC(=O)c1ccc(S(=O)(=O)N2CCCCC2)cc1)Nc1ccccc1,1,1,6,4,1
NS(=O)(=O)c1cccc(NC(=O)COC(=O)CCC2CCCC2)c1,6,8,20,-3,24
Cc1cc(=O)n2[nH]c(SCc3ccc(Cl)cc3)nc2n1,-7,50*,26*,-2,18
Nc1ccc(N2CCCCCC2)cc1,.,.,29*,.,.
COCCN(C(=O)CSc1nnc(-c2ccc(F)cc2)n1N)c1c(N)n(CC(C)C)c(=O)[nH]c1=O,.,.,.,2,.
CCN(CC)S(=O)(=O)c1ccc(N2CCOCC2)c(NC(=O)c2c3c(nc4ccccc24)CCC3)c1,-3,-6,26*,3,17
CC1(C(=O)NCCC#N)CCN1C(=O)Cc1ccc(-c2ccccc2)cc1 (stereo not given),.,.,.,1,.
COCCN=c1scc(-c2ccc3c(c2)NC(=O)CO3)n1/N=C(\C)c1ccc(O)cc1,-2,2,12,3,2
COCCN(C(=O)c1sc2ccccc2c1Cl)c1c(N)n(CC(C)C)c(=O)[nH]c1=O,7,2,-5,1,4
Cc1ccc(-n2ncc3c2CCCC3NC(=O)CCc2c(C)noc2C)cc1C (stereo not given),-7,-2,23,7,2
COc1ccc(/C=N/NC(=O)c2cc(-c3ccccc3)nc3ccccc23)c(C(=O)O)c1OC,2,8,-3,2,-2
Clc1ccc(Cn2c(/C=C/c3ccco3)nc3ccccc32)cc1,-11,-8,33*,0,-1
CC(=O)Oc1ccc2nc(-c3cccs3)oc(=O)c2c1,-1,0,2,1,29
CCOc1ccccc1-c1c2cc(O)c(=O)cc-2oc2cc(O)c(O)cc12,119*,112*,.,.,127*
O=[N+]([O-])c1ccc(S(=O)(=O)NCCCc2ccccc2)cc1,.,.,3,-1,.
CC(C)c1cc(C(=O)N2CCCC(Nc3ccc(F)cc3)C2)n[nH]1 (stereo not given),2,24*,3,-1,5
Cc1ccc(S(=O)(=O)Nc2ccc(-c3nc4ccc(C)cc4s3)cc2)cc1,-2,-7,26*,3,-2
COc1cc(CC(=O)Nc2ccc(Cl)c(C(F)(F)F)c2)cc(OC)c1OC,9,-2,1,1,-4
CN(C(=S)Nc1cccnc1)c1ccc(O)cc1,8,-3,29*,15,4
COc1ccccc1CNC(=O)COC(=O)c1cc(=O)c2ccccc2o1,1,-4,-2,2,-1
O=S(=O)(c1ccc(Br)cc1F)N1CCCCC1CCO (stereo not given),3,11,.,10,12
Cc1ccc(S(=O)(=O)N(CC(=O)Nc2ccccc2C(=O)O)c2ccccc2C)cc1,16,3,-3,-3,2
O=C(Cc1ccc(Cl)cc1)NNC1CC(=O)N(c2ccc3ccccc3c2)C1=O (stereo not given),5,25*,5,-10,-1
Cc1n[nH]c(=S)n1/N=C/c1ccc(OCc2ccc(Cl)cc2Cl)cc1,6,9,9,5,-3
CCCCCCCCCCCCCCCC[N+](C)(C)CCN(Cc1ccc(OC)cc1)c1ncccn1,11,2,32*,.,14
